# Measured values taken from PubChem BioAssay (NCI).
# Several values for one entry are separate records, joined by “and”; a condition that tells them apart may be missing. Identical values can stand only once. This is part of a sample that, as a whole, favours compounds with a hit. Of some 83,000 tested, about 20% had one in any assay.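 Note: values are percent growth. 100 is the growth of untreated cells, values between 100 and 0 indicate rising inhibition; between -100 and 0 indicates cell death.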 Values without a mark were called inactive. Activity calls are given as the source filed them. How the source made its calls: active means growth percent below 10; inactive means the rest.
# How the values were obtained:
# Experiment in all cases: NCI-60 one-dose screen, 48 h (100 = growth as untreated, 0 = no growth, -100 = all killed)
# OVCAR-8 ovarian = test system: OVCAR-8 ovarian
# OVCAR-5 ovarian = test system: OVCAR-5 ovarian
# OVCAR-4 ovarian = test system: OVCAR-4 ovarian
# SK-OV-3 ovarian = test system: SK-OV-3 ovarian
# IGROV1 ovarian = test system: IGROV1 ovarian
# OVCAR-3 ovarian = test system: OVCAR-3 ovarian
# HS 578T breast = test system: HS 578T breast
# NCI/ADR-RES ovarian = test system: NCI/ADR-RES ovarian
# T-47D breast = test system: T-47D breast
# BT-549 breast = test system: BT-549 breast
# MDA-MB-435 melanoma = test system: MDA-MB-435 melanoma
# SW-620 colon = test system: SW-620 colon
# MCF7 breast = test system: MCF7 breast
# HCT-116 colon = test system: HCT-116 colon
# HCC-2998 colon = test system: HCC-2998 colon
# KM12 colon = conditions: 10 µM
compound,measurement,setting,value
CC(=O)O[C@H]1C(=O)[C@@]2(C)[C@H]([C@H](OC(=O)c3ccccc3)[C@]3(O)C[C@H](OC(=O)[C@H](O)[C@@H](NC(=O)c4ccccc4)c4ccccc4)C(C)=C1C3(C)C)[C@]1(OC(C)=O)CO[C@@H]1C[C@@H]2O,growth,OVCAR-8 ovarian; 2.5 µM,4.98% (active)
same,growth,OVCAR-8 ovarian; 5 µM,11.6%
same,growth,OVCAR-5 ovarian; 0.01 µM,20.6%
same,growth,OVCAR-5 ovarian; 2.5 µM,9.17% (active)
same,growth,OVCAR-5 ovarian; 5 µM,10.8%
same,growth,OVCAR-4 ovarian; 0.01 µM,64.7%
same,growth,OVCAR-4 ovarian; 2.5 µM,56.9%
same,growth,OVCAR-4 ovarian; 5 µM,61.3%
same,growth,SK-OV-3 ovarian; 0.01 µM,52%
same,growth,SK-OV-3 ovarian; 2.5 µM,10.2%
same,growth,SK-OV-3 ovarian; 5 µM,16.2%
same,growth,IGROV1 ovarian; 0.01 µM,39%
same,growth,IGROV1 ovarian; 2.5 µM,32.2%
same,growth,IGROV1 ovarian; 5 µM,35.2%
same,growth,OVCAR-3 ovarian; 0.01 µM,-6.94% (active)
same,growth,OVCAR-3 ovarian; 2.5 µM,-5.62% (active)
same,growth,OVCAR-3 ovarian; 5 µM,-2.89% (active)
same,growth,HS 578T breast; 0.01 µM,-47.1% (active)
same,growth,HS 578T breast; 2.5 µM,-18.5% (active)
same,growth,HS 578T breast; 5 µM,-14.2% (active)
same,growth,NCI/ADR-RES ovarian; 0.01 µM,92.8%
same,growth,NCI/ADR-RES ovarian; 2.5 µM,50.7%
same,growth,NCI/ADR-RES ovarian; 5 µM,25.9%
same,growth,T-47D breast; 0.01 µM,35.5%
same,growth,T-47D breast; 2.5 µM,27.9%
same,growth,T-47D breast; 5 µM,32.5%
same,growth,BT-549 breast; 0.01 µM,-1.3% (active)
same,growth,MDA-MB-435 melanoma; 0.01 µM,-84.7% (active)
same,growth,MDA-MB-435 melanoma; 2.5 µM,-41.9% (active)
same,growth,MDA-MB-435 melanoma; 5 µM,-19.9% (active)
same,growth,SW-620 colon; 0.01 µM,24.4%
same,growth,SW-620 colon; 2.5 µM,38.5%
same,growth,SW-620 colon; 5 µM,50.3%
same,growth,MCF7 breast; 0.01 µM,8.89% (active)
same,growth,MCF7 breast; 2.5 µM,14.3%
same,growth,MCF7 breast; 5 µM,15.4%
same,growth,HCT-116 colon; 0.01 µM,6.56% (active)
same,growth,HCT-116 colon; 2.5 µM,2.87% (active)
same,growth,HCT-116 colon; 5 µM,6.48% (active)
same,growth,HCC-2998 colon; 0.01 µM,-65.6% (active)
same,growth,HCC-2998 colon; 2.5 µM,-10.3% (active)
same,growth,HCC-2998 colon; 5 µM,0.255% (active)
S=P(N1CC1)(N1CC1)N1CC1,growth,OVCAR-5 ovarian; 100 µM,64.7%
same,growth,OVCAR-4 ovarian; 100 µM,87.9%
same,growth,SK-OV-3 ovarian; 100 µM,67.2%
same,growth,IGROV1 ovarian; 100 µM,70.7%
same,growth,OVCAR-3 ovarian; 100 µM,69.8%
same,growth,HS 578T breast; 100 µM,66%
same,growth,NCI/ADR-RES ovarian; 100 µM,40.3%
same,growth,T-47D breast; 100 µM,53.7%
same,growth,BT-549 breast; 100 µM,47.5%
same,growth,MDA-MB-435 melanoma; 100 µM,64.8%
same,growth,SW-620 colon; 100 µM,73%
same,growth,MCF7 breast; 100 µM,29.3%
same,growth,HCT-116 colon; 100 µM,51.3%
same,growth,HCC-2998 colon; 100 µM,-5.61% (active)
COc1ccc2oc(-c3ccc(Cl)cc3)c(N3CCN(C)CC3)c2c1,growth,OVCAR-8 ovarian; 10 µM,31.8%
same,growth,OVCAR-5 ovarian; 10 µM,2.8% (active)
same,growth,OVCAR-4 ovarian; 10 µM,78.2%
same,growth,SK-OV-3 ovarian; 10 µM,55.1%
same,growth,IGROV1 ovarian; 10 µM,-87.5% (active)
same,growth,OVCAR-3 ovarian; 10 µM,1.93% (active)
same,growth,HS 578T breast; 10 µM,28.3%
same,growth,NCI/ADR-RES ovarian; 10 µM,-10.9% (active)
same,growth,T-47D breast; 10 µM,14.6%
same,growth,BT-549 breast; 10 µM,134%
same,growth,MDA-MB-435 melanoma; 10 µM,-19.3% (active)
same,growth,SW-620 colon; 10 µM,0.0094% (active)
same,growth,MCF7 breast; 10 µM,-75.8% (active)
same,growth,HCT-116 colon; 10 µM,22.4%
same,growth,HCC-2998 colon; 10 µM,-12.4% (active)
same,growth,KM12 colon,-46.6% (active)
COc1cc2c(cc1C[N+](C)(C)CSc1ccccc1)-c1ccccc1CC2,growth,MCF7 breast; 100 µM,-75.8% (active) and -73.3% (active)
O=C1C(Cl)=C(Cl)C(Cl)(Cl)C(Cl)C1(Cl)Cl (centres undefined),growth,OVCAR-8 ovarian; 10 µM,106%
same,growth,OVCAR-5 ovarian; 10 µM,102%
same,growth,SK-OV-3 ovarian; 10 µM,103%
same,growth,IGROV1 ovarian; 10 µM,90.9%
same,growth,OVCAR-3 ovarian; 10 µM,112%
same,growth,HS 578T breast; 10 µM,109%
same,growth,NCI/ADR-RES ovarian; 10 µM,104%
same,growth,T-47D breast; 10 µM,91.9%
same,growth,BT-549 breast; 10 µM,96.4%
same,growth,MDA-MB-435 melanoma; 10 µM,111%
same,growth,SW-620 colon; 10 µM,105%
same,growth,MCF7 breast; 10 µM,96.8%
same,growth,HCT-116 colon; 10 µM,102%
same,growth,HCC-2998 colon; 10 µM,106%
N#CC(=S)Nc1cccc(Cl)c1,growth,MCF7 breast; 100 µM,0.126% (active) and -100% (active)
O=C(CNS(=O)(=O)Cc1ccccc1)NNc1ccccc1,growth,OVCAR-8 ovarian; 10 µM,58.4%
same,growth,OVCAR-5 ovarian; 10 µM,68.6%
same,growth,OVCAR-4 ovarian; 10 µM,42.6%
same,growth,SK-OV-3 ovarian; 10 µM,78.7%
same,growth,IGROV1 ovarian; 10 µM,65.5%
same,growth,OVCAR-3 ovarian; 10 µM,86.8%
same,growth,NCI/ADR-RES ovarian; 10 µM,67%
same,growth,T-47D breast; 10 µM,56.6%
same,growth,BT-549 breast; 10 µM,82.9%
same,growth,MDA-MB-435 melanoma; 10 µM,21.9%
same,growth,MCF7 breast; 10 µM,76.5%
same,growth,HCT-116 colon; 10 µM,55.6%
same,growth,HCC-2998 colon; 10 µM,70.5%
ClCCn1c(CCl)nc2ccc(Cl)cc21,growth,OVCAR-8 ovarian; 10 µM,-33% (active)
same,growth,OVCAR-5 ovarian; 10 µM,-22.9% (active)
same,growth,OVCAR-4 ovarian; 10 µM,-18.9% (active)
same,growth,IGROV1 ovarian; 10 µM,-62.5% (active)
same,growth,OVCAR-3 ovarian; 10 µM,-89.6% (active)
same,growth,HS 578T breast; 10 µM,-10.9% (active)
same,growth,NCI/ADR-RES ovarian; 10 µM,2.35% (active)
same,growth,BT-549 breast; 10 µM,-66.2% (active)
same,growth,MDA-MB-435 melanoma; 10 µM,-83% (active)
same,growth,SW-620 colon; 10 µM,-54.6% (active)
same,growth,MCF7 breast; 10 µM,-6.55% (active)
same,growth,HCT-116 colon; 10 µM,-28.9% (active)
same,growth,HCC-2998 colon; 10 µM,-2.45% (active)
Cc1cc(O)c2c(c1O)C(=O)C13C(=C2O)C(=O)C2C(O)C1C1C(O)C3C(=O)C3=C(O)c4c(O)cc(C)c(O)c4C(=O)C321 (centres undefined),growth,OVCAR-5 ovarian; 10 µM,-50.6% (active)
same,growth,OVCAR-4 ovarian; 10 µM,27.8%
same,growth,SK-OV-3 ovarian; 10 µM,-13.1% (active)
same,growth,IGROV1 ovarian; 10 µM,10.3%
same,growth,OVCAR-3 ovarian; 10 µM,-39.1% (active)
same,growth,HS 578T breast; 10 µM,-55.2% (active)
same,growth,NCI/ADR-RES ovarian; 10 µM,-17% (active)
same,growth,T-47D breast; 10 µM,-1.74% (active)
same,growth,BT-549 breast; 10 µM,-53.3% (active)
same,growth,MDA-MB-435 melanoma; 10 µM,-14.7% (active)
same,growth,SW-620 colon; 10 µM,8.3% (active)
same,growth,MCF7 breast; 10 µM,4.59% (active)
same,growth,HCT-116 colon; 10 µM,2.8% (active)
same,growth,HCC-2998 colon; 10 µM,-43.6% (active)
O=C1c2ccccc2CCC1(Br)Br,growth,OVCAR-8 ovarian; 10 µM,38.6%
same,growth,OVCAR-5 ovarian; 10 µM,25.8%
same,growth,OVCAR-4 ovarian; 10 µM,-27.5% (active)
same,growth,SK-OV-3 ovarian; 10 µM,95%
same,growth,IGROV1 ovarian; 10 µM,88.4%
same,growth,OVCAR-3 ovarian; 10 µM,-69.6% (active)
same,growth,HS 578T breast; 10 µM,69.4%
same,growth,NCI/ADR-RES ovarian; 10 µM,19.3%
same,growth,T-47D breast; 10 µM,-23.8% (active)
same,growth,BT-549 breast; 10 µM,-31.9% (active)
same,growth,MDA-MB-435 melanoma; 10 µM,3.86% (active)
same,growth,SW-620 colon; 10 µM,-45.5% (active)
same,growth,MCF7 breast; 10 µM,21.6%
same,growth,HCT-116 colon; 10 µM,-90% (active)
same,growth,HCC-2998 colon; 10 µM,77.2%
same,growth,KM12 colon,87.2%
C=C(C)[C@@H]1CCc2c(O)c(O)c(=O)cc(C)c2C1,growth,MCF7 breast; 100 µM,-84.1% (active) and -67.9% (active)
COc1ccc(N)c2c1C(=O)c1ccccc1C2=O,growth,OVCAR-8 ovarian; 10 µM,95.7%
same,growth,OVCAR-5 ovarian; 10 µM,103%
same,growth,OVCAR-4 ovarian; 10 µM,109%
same,growth,SK-OV-3 ovarian; 10 µM,89.4%
same,growth,IGROV1 ovarian; 10 µM,88.7%
same,growth,OVCAR-3 ovarian; 10 µM,115%
same,growth,HS 578T breast; 10 µM,107%
same,growth,NCI/ADR-RES ovarian; 10 µM,110%
same,growth,T-47D breast; 10 µM,81.9%
same,growth,MDA-MB-435 melanoma; 10 µM,108%
same,growth,SW-620 colon; 10 µM,106%
same,growth,MCF7 breast; 10 µM,95.2%
same,growth,HCT-116 colon; 10 µM,102%
same,growth,HCC-2998 colon; 10 µM,105%
